Source: PubChem
The entries come from a sample that favours hits as a whole.
BLM inh: qHTS Assay for Inhibitors of Bloom's syndrome helicase (BLM) | RecQ-like DNA helicase BLM (Homo sapiens), P54132 | recombinant BLM DNA unwinding, fluorescence dequenching | Potency, µM (doses to about 56.1 µM), for inactives: top-dose activity change, negative = inhibition, usual class: inhibitors | 350,000 compounds, 0.2% hits | AID 2528, 2010;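 also: plate controls were vehicle for no effect and no enzyme for full effect; nearly all actives have a fitted effect of over 35% in size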
L3MBTL1 inh: qHTS Assay for the Inhibitors of L3MBTL1 | Potency, µM (titrated, usually from 57.1 µM), for inactives: at the top dose activity, negative = inhibition, actives largely listed as inhibitors | 230,000 compounds, 0.66% hits | AlphaScreen L3MBTL1–H3K9me1 peptide binding | Lethal(3)malignant brain tumor-like protein 1 (Homo sapiens), Q9Y468; also: nearly all actives have a fitted effect of over 60% in size
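AlphaScreen proximity signal between nickel-chelate acceptor and streptavidin donor beads (final 10 ug/mL) reports binding of 50 nM L3MBTL1 to 75 nM biotin-H3 K9me1 peptide; complex incubated with compounds 30 min at room temperature; cefsulodin titration as control.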
GoLoco inh red: qHTS Assay for Inhibitors of RGS12 GoLoco Motif Activity (Red Fluorophore) | Gai1:RGS12 GoLoco peptide FP, rhodamine, 10 min | Potency, µM (doses to about 61.6 µM), for inactives: at the highest dose activity, negative = inhibition, usual class: inhibitors | 230,000 compounds, 0.44% hits | AID 880, 2007; active = well fitted inhibition curve with a large enough effect, not every such curve was filed as active; inactive = no such curve, though single readings can be large or run the other way; also: nearly all actives have a fitted effect of over 30% in size
APE1 inh: qHTS Assay for Inhibitors of the Human Apurinic/apyrimidinic Endonuclease 1 (APE1) | DNA repair nuclease/redox regulator APEX1 (Homo sapiens), P27695 | recombinant APE1, TAMRA/BHQ-2 abasic DNA cleavage fluorescence | Potency, µM (top dose mostly 65.8 µM), for inactives: at the highest dose activity change, negative = inhibition, usual class: inhibitors | 350,000 compounds, 0.35% hits | AID 2517, 2012;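 also: plate controls were vehicle for no effect and reference inhibitor for full effect; nearly all actives have a fitted effect of over 55% in size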
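APE1 at 0.75 nM preincubated 15 min at room temperature with compound. Reaction then started with 50 nM double-stranded THF-abasic substrate labelled with TAMRA/BHQ-2, and 525/598 nm fluorescence read kinetically. Activity taken as third-minus-first read difference, normalized to DMSO and NSC13755 controls.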
KDM4E inh: qHTS Assay for Inhibitors of Human Jumonji Domain Containing 2E (JMJD2E). Lysine-specific demethylase 4E (Homo sapiens), B2RXH2. JMJD2E catalytic domain, FDH-coupled NADH fluorescence (FDH is formaldehyde dehydrogenase). Potency, µM (titrated, usually from 57.1 µM), for the others: top-dose activity change, negative = inhibition, usual class: inhibitors. 230,000 compounds, 1.6% hits; active = well fitted inhibition curve with a large enough effect, not every such curve was filed as active; inconclusive = small, poorly fitted or top-dose-only effect, or another doubt; inactive = no such curve, though single readings can be large or run the other way;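 also: 0% = wells with enzyme and -100% = buffer wells without enzyme; nearly all actives have a fitted effect of over 50% in size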
RECQ1 helicase: qHTS Assay for Inhibitors of RecQ-Like Dna Helicase 1 (RECQ1); Potency, µM (top dose mostly 57.3 µM), inactives show top-dose activity, negative = inhibition, actives largely listed as inhibitors; RECQ1 DNA unwinding, red fluorescence kinetic read; ATP-dependent DNA helicase Q1 (Homo sapiens), P46063; 240,000 compounds, 0.54% hits;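 also: plate controls were vehicle for no effect and no enzyme for full effect; nearly all actives have a fitted effect of over 30% in size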
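RECQ1T1 50 nM; forked duplex (20 bp + 30-nt ss tails) 200 nM, ATP 2 mM final; pH 8.0, 2 mM MgCl2, 2.5 ug/ml poly(dI-dC); 15 min compound preincubation; discontinuous kinetic read over 2 h at RT.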
Numbers without * were called inactive; i = inactive; ? = inconclusive; · = not tested or not shown; ! = not active in a repeat; [ ] = another dose, or the depositor's remark. Unless noted, calls follow the shape of the dose curve; as a rule, active = well fitted curve in the direction sought with a large enough effect; inconclusive = small, poorly fitted or top-dose-only effect, or another doubt; inactive = no such curve, though single readings can be large; an effect the other way counts as inactive or inconclusive. Unless noted, % is scaled to controls: 0 for no effect and ±100 for the full control effect; potency is read from the fitted curve at half-maximal effect.

SMILES | BLM inh | L3MBTL1 inh | GoLoco inh red | APE1 inh | KDM4E inh | RECQ1 helicase
COc1ccccc1Cc1nc2ccccc2nc1SCC(=O)N(C)c1ccc(F)cc1 | -9.4% | · | · | · | · | ·
Cc1cc(/C=C2/NC(=O)NC2=O)c(C)n1-c1ccc(C#N)cc1 | -9.3% | · | 17.7% | 5.9% | ? | -0.5%
COc1ccc(OC)c(C2NC(=O)NC(C)=C2C(=O)Nc2ccc(F)cc2)c1 (stereo not drawn) | -7.3% | · | · | · | · | ·
O=C(CCN1CCN(c2ccccc2F)CC1)c1ccc(Br)cc1 | -6.8% | -1.1% | · | -3.5% | 25.1µM* | -4.2%
CCCCNC(=S)N1CCN(C)CC1 | 2.3% | 1.9% | -5.5% | -4.8% | 8.91µM* | -0.4%
COc1c(O)c(O)cc2c1oc1c3ccccc3oc(=O)c21 | 14.1µM* | · | -30.0% | 28.2µM* | 15.8µM* | 11.2µM*
C[C@H](NC(=O)N1CCc2nc(COc3ccccc3)c3c(c2C1)CO[C@@H](C)C3)c1ccccc1 | -6.5%[12.4 µM] | · | -0.3%[14.2 µM] | -4.2%[12.4 µM] | 7.9%[11.4 µM] | i[11.5 µM]
CCCCCC[C@@H]([C@@H](C)O)n1cnc2c(N)ncnc21 | 7.9% | · | -2.3% | -0.5% | 12.6µM*! | -1.6%
Cc1ccc(NC(=O)Cn2c(C)cc(C)c(C#N)c2=O)c(Cl)c1 | -3.1% | 6.5% | -0.2% | 13.0% | ? | -9.2%
C[C@H]1[C@H](C)CC[C@]2(C(=O)O)CC[C@]3(C)C(=CCC4[C@@]5(C)CC[C@H](O)C(C)(C)[C@@H]5CC[C@]43C)[C@H]12 (stereo partly drawn) | -1.8% | · | 0.7% | ? | -9.0% | -1.0%
C#C[C@]1(OC(C)=O)CC[C@H]2[C@@H]3CCC4=C/C(=N/O)CC[C@@H]4[C@H]3CC[C@@]21CC | -13.1% | · | · | · | · | ·
CC1(C)OCC(CSC2=C(SCC3COC(C)(C)O3)C(=O)c3ncccc3C2=O)O1 (stereo not drawn) | ? | · | -33.9% | -9.2% | 1µM* | -4.9%
COc1cc(N/N=C(\C)c2ccc(O)c(C)c2)nc(-c2ccccc2)n1 | -17.0% | -15.1% | 5.6% | -4.6% | 31.6µM* | -14.0%
CCC(CC)C(=O)Nc1ccccc1SCc1cc(=O)c2cccc(C)c2[nH]1 | 2.4% | · | · | · | · | ·
COc1ccc2c(Cl)c(C(=O)N/N=C3\CCCC(=O)C3)sc2c1 | -7.4% | 6.2% | 238.6% | -1.4% | 17.8µM* | ?
Cc1ccc(C2=NN=C(NC(=O)CSc3nc(C)cc(C)n3)SC2)cc1 | 0.3% | -12.4% | -10.0% | 3.1% | 2.3% | -10.5%
O=C(O)c1cc(NN=C2c3ccccc3-c3ccccc32)ccc1Cl | 6.6% | · | · | -14.3% | · | ·
COC(=O)c1ccncc1N | -0.5% | -6.0%[11.4 µM] | 4.5% | -1.4% | ? | i
O=C(O)c1cc(O)c2c(c1)[C@H]([C@H]1c3cc(C(=O)O)cc(O)c3C(=O)c3c(O[C@@H]4O[C@H](CO)[C@@H](O)[C@H](O)[C@H]4O)cccc31)c1cccc(OC3O[C@H](CO)[C@@H](O)[C@H](O)[C@H]3O)c1C2=O (stereo partly drawn) | · | 0.159µM* | · | 0.067µM* | · | ·
COc1ccc2ccccc2c1/C=N/NC(=O)c1cccc(Br)c1 | 1.4% | -2.4% | 8.2% | 2.7% | ? | -4.9%
Cc1ccc(S(=O)(=O)N2CCN(C(=O)/C=C/c3ccccc3)CC2)cc1C | · | 1.6% | · | -10.6% | · | ·
O=C(Nc1cccc(F)c1)N1CCCC2(CCN(C(=O)c3cc(C(F)(F)F)cc(C(F)(F)F)c3)CC2)C1 | -5.6% | · | 6.9% | -3.3% | · | -20.7%
O=C(O)c1ccc(/C=N/NC(=O)c2cc3ccccc3cc2O)cc1 | · | 31.6µM* | · | -2.3% | · | ·
CC(O)c1cc2c(s1)c1cnn(Cc3ccccc3F)c(=O)c1n2C (stereo not drawn) | · | 2.2% | · | -8.4% | · | ·
C/C=C(\C)C(=O)NCCN1C2=NC[C@@H](Cc3ccccc3)N2C[C@H]1Cc1ccc(O)cc1 | -1.3% | 2.2% | 5.2% | 0.3% | 0.3% | -4.9%
SMILES | BLM inh | L3MBTL1 inh | GoLoco inh red | APE1 inh | KDM4E inh | RECQ1 helicase
Oc1ccc(-c2csc(Nc3cccc4ccccc34)n2)cc1O | -8.2% | 25.1µM* | · | 6.9% | · | ·
C[C@@H](c1ccccc1)N1C(=O)[C@H]2[C@@H]3[C@H](O)[C@H](O)CC(=O)[C@H]3CC[C@H]2C1=O | -1.2%[12.4 µM] | · | · | -6.4%[12.4 µM] | · | 18.2%[11.5 µM]
CC(C)(C)c1c(Cl)c(O)c(-c2ccccc2)c(=O)n1-c1ccccc1 | -8.9% | 31.6µM* | 9.9% | 18.4% | 6.7% | i
O=C(c1ccc(=O)oc1)N1CCOCC1 | 48.9% | 4.47µM* | · | 14.1µM* | -2.4% | -9.7%
CN(C)[C@@H]1C(=O)C(C(=O)NCN2CCCC2)=C(O)[C@@]2(O)C(=O)C3=C(O)c4c(O)cccc4[C@@](C)(O)C3CC12 (stereo partly drawn) | 14.1µM* | ? | -31.5% | 2.51µM* | ? | 3.16µM*
c1csc(-c2nn3c(C4COc5ccccc5O4)nnc3s2)c1 (stereo not drawn) | -5.2% | -11.1% | -6.9% | -10.1% | 31.6µM* | 0.3%
c1ccc(-c2n[nH]c(-c3ccccn3)n2)nc1 | 2.7% | 2µM* | 7.7% | 9.8% | 8.2% | -13.6%
Cc1ccc(C(=O)N/N=C/c2ccc(-c3ccccc3[N+](=O)[O-])o2)cn1 | -20.6% | 19.4% | -4.0% | -0.9% | -3.9% | -9.8%
CN(C(=O)COC(=O)c1ccc2c(c1)OCO2)C1CCCCC1 | · | 2.3% | · | 34.1% | · | ·
Oc1cc2c(cc1O)C(c1ccccc1)CNCC2 (stereo not drawn) | -16.0% | · | -21.0% | 1.0% | 20µM* | -6.6%
O=C(N/N=C/c1ccc(O)cc1)c1cc[n+](Cc2ccccc2)cc1 | 0.6% | -4.9% | 8.7% | -2.6% | -0.9% | -13.5%
COc1cc(CNc2ccc(N3CCN(C(C)=O)CC3)cc2)ccc1OCc1ccccc1 | -7.1% | -29.5% | 4.0% | -6.0% | 15.8µM* | -1.5%
COc1ccc(NC(=O)N2CCC(CN3CCCC3)CC2)c(OC)c1 | -0.4% | · | · | · | · | ·
Cc1cc(=O)[nH]c(N=N/C(=N/Nc2ccc(O)cc2)c2ccccc2)n1 | -7.7% | · | -52.0% | 4.1% | 3.3% | -1.6%
O=C1/C(=C/c2ccco2)SC(=S)N1C1CCS(=O)(=O)C1 (stereo not drawn) | -2.8% | ? | 36.5% | -0.4% | 1.0% | -0.7%
CCN(CC)c1ccc(/C=C2/C(=O)ON=C2C)cc1 | -1.3% | -16.8% | 99.8% | -2.9% | 5.4% | -2.0%
O=c1oc2cc(O)ccc2c2ccccc12 | -4.5% | · | 1.0% | -6.6% | -2.4% | -6.3%
CNC(=O)c1c(C)[nH]c(=S)c(C#N)c1-c1ccco1 | -11.5% | 13.9% | -11.6% | 16.1% | 31.6µM* | -25.6%
Oc1ccc(/C=N\Nc2cc(N3CCOCC3)nc(N3CCOCC3)n2)c(O)c1 | -24.2% | -5.1% | -2.5% | 1.5% | 14.1µM* | -1.0%
